According to PubChem BioAssay (NCI):
Compounds without any hit were thinned out: in the full panel of roughly 83,000, 20% have a hit.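 Cell lines were cultured in 96-well plates, exposed to a single compound concentration, and assessed for percent growth 48 hours later.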 The source made the active and inactive calls. Rule for the calls: active = growth percent below 10; inactive = the rest.

Columns and labels:
Assay in all cases: NCI-60 one-dose screen, 48 h (100 = growth as untreated, 0 = no growth, -100 = all killed)
Conditions in all cases: 10 µM unless noted
SR leukemia = system: SR leukemia
RPMI-8226 leukemia = system: RPMI-8226 leukemia
OVCAR-8 ovarian = system: OVCAR-8 ovarian
OVCAR-5 ovarian = system: OVCAR-5 ovarian
OVCAR-4 ovarian = system: OVCAR-4 ovarian
SK-OV-3 ovarian = system: SK-OV-3 ovarian
IGROV1 ovarian = system: IGROV1 ovarian
OVCAR-3 ovarian = system: OVCAR-3 ovarian
HS 578T breast = system: HS 578T breast
NCI/ADR-RES ovarian = system: NCI/ADR-RES ovarian
T-47D breast = system: T-47D breast
BT-549 breast = system: BT-549 breast
MDA-MB-435 melanoma = system: MDA-MB-435 melanoma
SW-620 colon = system: SW-620 colon
MCF7 breast = system: MCF7 breast
HCT-116 colon = system: HCT-116 colon
HCC-2998 colon = system: HCC-2998 colon
KM12 colon = system: KM12 colon

Measured: growth

Cc1ccc(C)c2c1sc1nc(N3CCOCC3)c(C#N)c(=O)n12
inactive: SR leukemia 63.5% | RPMI-8226 leukemia 76.5% | OVCAR-8 ovarian 110% | OVCAR-5 ovarian 95.8% | OVCAR-4 ovarian 76.8% | SK-OV-3 ovarian 99.4% | IGROV1 ovarian 55.9% | OVCAR-3 ovarian 89.9% | HS 578T breast 76.4% | NCI/ADR-RES ovarian 92.2% | T-47D breast 73.4% | BT-549 breast 90.9% | MDA-MB-435 melanoma 118% | SW-620 colon 105% | MCF7 breast 51.5% | HCT-116 colon 88.6% | HCC-2998 colon 109% | KM12 colon 63.1%

O=C(/C=C/c1ccccc1)c1cccc2ccccc12
inactive: OVCAR-8 ovarian 19.9% | OVCAR-5 ovarian 103% | OVCAR-4 ovarian 41.3% | SK-OV-3 ovarian 62.2% | IGROV1 ovarian 47.3% | OVCAR-3 ovarian 22.4% | HS 578T breast 32.1% | NCI/ADR-RES ovarian 24.9% | T-47D breast 32.9% | BT-549 breast 62.5% | MDA-MB-435 melanoma 16.8% | MCF7 breast 11.6% | HCT-116 colon 32% | HCC-2998 colon 48.3% | KM12 colon 37.4%
active: SR leukemia 8.29% | RPMI-8226 leukemia 6.78% | SW-620 colon 9.3%

CC(C)c1ccc2c(c1)CC[C@H]1[C@](C)(C(=O)OCC#CCN3CCCC3)CCC[C@]21C
inactive: SR leukemia 52.5% | RPMI-8226 leukemia 47.5% | OVCAR-8 ovarian 89% | OVCAR-5 ovarian 85.8% | OVCAR-4 ovarian 64.4% | SK-OV-3 ovarian 88.4% | IGROV1 ovarian 90.5% | OVCAR-3 ovarian 77.6% | HS 578T breast 87.6% | NCI/ADR-RES ovarian 82.2% | T-47D breast 63.4% | BT-549 breast 93.4% | MDA-MB-435 melanoma 82.9% | SW-620 colon 84.6% | MCF7 breast 73.9% | HCT-116 colon 48.5% | HCC-2998 colon 86.9% | KM12 colon 81.4%

C#COc1cccc(Nc2ncnc3cc(NC(=O)[C@H](C)Cl)ccc23)c1
active: OVCAR-8 ovarian 9.3% [6.25 µM] | SK-OV-3 ovarian 3.8% [6.25 µM] | IGROV1 ovarian 9.75% [6.25 µM] | OVCAR-3 ovarian 7.9% [6.25 µM] | T-47D breast 6.76% [6.25 µM] | BT-549 breast 9.94% [6.25 µM] | MDA-MB-435 melanoma -25.1% [6.25 µM] | HCT-116 colon 7.41% [6.25 µM] | HCC-2998 colon 5.81% [6.25 µM]
inactive: SR leukemia 92.6% [6.25 µM] | RPMI-8226 leukemia 100% [6.25 µM] | OVCAR-5 ovarian 25% [6.25 µM] | OVCAR-4 ovarian 56.6% [6.25 µM] | HS 578T breast 24.8% [6.25 µM] | NCI/ADR-RES ovarian 14.8% [6.25 µM] | SW-620 colon 14.5% [6.25 µM] | MCF7 breast 11.3% [6.25 µM] | KM12 colon 17.8% [6.25 µM]

Cn1c(=O)[nH]c(=O)c2nc3c(nc21)-c1ccccc1C3=O
inactive: SR leukemia 100% | RPMI-8226 leukemia 108% | OVCAR-8 ovarian 105% | OVCAR-5 ovarian 99.6% | OVCAR-4 ovarian 102% | SK-OV-3 ovarian 111% | IGROV1 ovarian 108% | OVCAR-3 ovarian 107% | HS 578T breast 104% | NCI/ADR-RES ovarian 95.2% | T-47D breast 103% | BT-549 breast 104% | MDA-MB-435 melanoma 100% | SW-620 colon 105% | MCF7 breast 87.2% | HCT-116 colon 102% | HCC-2998 colon 101% | KM12 colon 103%

CN1CCOCCN(C)Cc2ccc3ccc(cc3c2)CN(C)CCOCCN(C)Cc2ccc3ccc(cc3c2)C1
inactive: RPMI-8226 leukemia 36.7% | OVCAR-8 ovarian 103% | OVCAR-5 ovarian 134% | OVCAR-4 ovarian 78.4% | SK-OV-3 ovarian 146% | IGROV1 ovarian 74.8% | OVCAR-3 ovarian 75.6% | HS 578T breast 90.6% | NCI/ADR-RES ovarian 83.5% | T-47D breast 119% | BT-549 breast 93.6% | MDA-MB-435 melanoma 82.9% | SW-620 colon 22.4% | MCF7 breast 77.5% | HCT-116 colon 28.3% | HCC-2998 colon 100% | KM12 colon 73.7%
active: SR leukemia 9.14%

COc1c2c(cc3c1C(=O)N[C@@H]1[C@@H](O)[C@@H](O)[C@H](O)C[C@@H]31)OCCO2
inactive: SR leukemia 92.1% | RPMI-8226 leukemia 102% | OVCAR-8 ovarian 100% | OVCAR-5 ovarian 105% | OVCAR-4 ovarian 105% | SK-OV-3 ovarian 98.6% | IGROV1 ovarian 109% | OVCAR-3 ovarian 104% | HS 578T breast 96.2% | NCI/ADR-RES ovarian 113% | T-47D breast 84.9% | BT-549 breast 99.5% | MDA-MB-435 melanoma 108% | SW-620 colon 104% | MCF7 breast 93.9% | HCT-116 colon 102% | HCC-2998 colon 106% | KM12 colon 99.1%

O=C1CCCC1[n+]1ccccc1 (stereo unspecified)
inactive: SR leukemia 127% | RPMI-8226 leukemia 103% | OVCAR-8 ovarian 85.8% | OVCAR-5 ovarian 70.5% | OVCAR-4 ovarian 98% | SK-OV-3 ovarian 80.1% | IGROV1 ovarian 101% | OVCAR-3 ovarian 97.8% | HS 578T breast 114% | NCI/ADR-RES ovarian 103% | T-47D breast 43.5% | BT-549 breast 84.3% | MDA-MB-435 melanoma 106% | SW-620 colon 117% | MCF7 breast 93% | HCT-116 colon 79.6% | HCC-2998 colon 107% | KM12 colon 97.6%

COc1ccc(-c2cc(C(=O)N3N=C(c4ccc(N)cc4)CC3c3ccc(Cl)cc3)c3ccccc3n2)cc1 (stereo unspecified)
active: OVCAR-3 ovarian 3.86% | BT-549 breast 8.43% | MDA-MB-435 melanoma -12.9%
inactive: SR leukemia 14.5% | RPMI-8226 leukemia 16.2% | OVCAR-8 ovarian 14.2% | OVCAR-5 ovarian 51.6% | OVCAR-4 ovarian 59.6% | SK-OV-3 ovarian 21.6% | IGROV1 ovarian 43.9% | HS 578T breast 16.4% | NCI/ADR-RES ovarian 25.5% | T-47D breast 47.4% | SW-620 colon 29.2% | MCF7 breast 13.9% | HCT-116 colon 15.6% | HCC-2998 colon 21.5% | KM12 colon 20.7%

CC1=C2[C@@H](CC1)[C@]1(C)O[C@@](C3CCNCC3)(C[C@H]1OC(=O)CO)[C@H]2OC(=O)/C=C/c1ccccc1
inactive: SR leukemia 33.1% | RPMI-8226 leukemia 82.3% | OVCAR-8 ovarian 84.3% | OVCAR-5 ovarian 99.4% | OVCAR-4 ovarian 82.9% | SK-OV-3 ovarian 106% | IGROV1 ovarian 80.3% | OVCAR-3 ovarian 93.9% | HS 578T breast 58.4% | NCI/ADR-RES ovarian 90.3% | T-47D breast 62.6% | BT-549 breast 81.7% | MDA-MB-435 melanoma 88.6% | SW-620 colon 93.6% | MCF7 breast 74.2% | HCT-116 colon 74.5% | HCC-2998 colon 99% | KM12 colon 97.6%

Cc1nc([P+](c2ccccc2)(c2ccccc2)c2ccccc2)c(N2CCCCC2)o1
active: RPMI-8226 leukemia -13.5% | T-47D breast -0.433%
inactive: SR leukemia 20.3% | OVCAR-8 ovarian 20.3% | OVCAR-5 ovarian 54.1% | OVCAR-4 ovarian 19.8% | SK-OV-3 ovarian 20.6% | IGROV1 ovarian 32.8% | OVCAR-3 ovarian 19.5% | HS 578T breast 27.9% | NCI/ADR-RES ovarian 107% | BT-549 breast 20% | MDA-MB-435 melanoma 21.3% | SW-620 colon 37% | MCF7 breast 10.9% | HCT-116 colon 10.9% | HCC-2998 colon 31.6% | KM12 colon 10.1%

CCCCCCCCn1ccc2cc(NC(=O)CN=[N+]=[N-])ccc21
inactive: SR leukemia 100% | RPMI-8226 leukemia 99.2% | OVCAR-8 ovarian 96.9% | OVCAR-5 ovarian 98.2% | OVCAR-4 ovarian 103% | SK-OV-3 ovarian 111% | IGROV1 ovarian 87.2% | OVCAR-3 ovarian 96% | HS 578T breast 101% | NCI/ADR-RES ovarian 116% | T-47D breast 94% | BT-549 breast 86.5% | MDA-MB-435 melanoma 108% | SW-620 colon 101% | MCF7 breast 91.1% | HCT-116 colon 97.5% | HCC-2998 colon 117% | KM12 colon 99.4%

Cc1c2ncccc2nc2[nH]c3ccc(OCCN(C)C)cc3c12
inactive: SR leukemia 12.8% | OVCAR-8 ovarian 11.5% | OVCAR-5 ovarian 47.5% | OVCAR-4 ovarian 27.5% | SK-OV-3 ovarian 38.1% | OVCAR-3 ovarian 51.4% | HS 578T breast 47.9% | NCI/ADR-RES ovarian 24.8% | T-47D breast 32.3% | BT-549 breast 63.2% | MDA-MB-435 melanoma 36.8% | SW-620 colon 17.3% | HCT-116 colon 12.6% | HCC-2998 colon 53.3% | KM12 colon 20.9%
active: RPMI-8226 leukemia -31.6% | IGROV1 ovarian 9.29% | MCF7 breast 3.49%

N=C(N)c1ccc(-c2ccc(-c3ccccc3)o2)o1
inactive: OVCAR-8 ovarian 34.4% | OVCAR-5 ovarian 72.8% | OVCAR-4 ovarian 63.1% | SK-OV-3 ovarian 45.9% | IGROV1 ovarian 45.3% | OVCAR-3 ovarian 17% | HS 578T breast 45.6% | NCI/ADR-RES ovarian 36.3% | T-47D breast 32.8% | BT-549 breast 64.6% | MCF7 breast 20.6% | HCT-116 colon 19.4% | HCC-2998 colon 46.9% | KM12 colon 16.6%
active: SR leukemia -15% | RPMI-8226 leukemia 9.58% | MDA-MB-435 melanoma -32.9% | SW-620 colon 1.14%

O=C(NCCCCO)c1cncnc1Nc1ccc2c(ccn2Cc2cccc(F)c2)c1
inactive: SR leukemia 93.4% | RPMI-8226 leukemia 95.3% | OVCAR-8 ovarian 101% | OVCAR-5 ovarian 86.3% | OVCAR-4 ovarian 100% | SK-OV-3 ovarian 89.8% | IGROV1 ovarian 88.1% | OVCAR-3 ovarian 98.5% | HS 578T breast 94.1% | NCI/ADR-RES ovarian 91.3% | T-47D breast 83.3% | BT-549 breast 88.6% | MDA-MB-435 melanoma 92.1% | SW-620 colon 105% | MCF7 breast 96.8% | HCT-116 colon 91.5% | HCC-2998 colon 93.4% | KM12 colon 97.4%

CSc1nc2ccc(C)cc2cc1/C=C1/C=C(c2ccccc2)NC1=O
active: OVCAR-4 ovarian -51.9% | OVCAR-3 ovarian 6.24% | T-47D breast -0.11% | HCT-116 colon 9.26%
inactive: SR leukemia 10.1% | RPMI-8226 leukemia 57.3% | OVCAR-8 ovarian 55.5% | OVCAR-5 ovarian 63.9% | SK-OV-3 ovarian 76.2% | IGROV1 ovarian 25.6% | HS 578T breast 28.9% | NCI/ADR-RES ovarian 51.6% | BT-549 breast 76% | MDA-MB-435 melanoma 30.9% | SW-620 colon 34.9% | MCF7 breast 48.1% | HCC-2998 colon 83.4% | KM12 colon 70.4%

C=C1SC(=Nc2ccccc2Cl)N(C(=O)c2sc3ccccc3c2Cl)C1(C)C
inactive: SR leukemia 65.4% | OVCAR-8 ovarian 61.4% | OVCAR-5 ovarian 92.4% | OVCAR-4 ovarian 29.8% | SK-OV-3 ovarian 58.6% | IGROV1 ovarian 297% | OVCAR-3 ovarian 39.6% | HS 578T breast 73.5% | NCI/ADR-RES ovarian 31.7% | T-47D breast 34.7% | BT-549 breast 85.2% | MDA-MB-435 melanoma 99.1% | SW-620 colon 68% | MCF7 breast 21.2% | HCT-116 colon 54% | HCC-2998 colon 72.9% | KM12 colon 29%
active: RPMI-8226 leukemia 4.32%
